Drawing on PubChem BioAssay, this text covers composite z-score and z-score for 18 compounds.

Each structure is given as a SMILES string.

The subject of assay [1] is Human papillomavirus type 1a protein E7 (residues 44-93). In words: HPV1a E7 fragment binders on microarrays, primary screen, biochemical, small-molecule microarray, residues 44-93, 635 nm fluorescence (AID 1108).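 Note: E7 fragment applied at 1 µg/mL in TBST for 1 h at 4 C; score combines spot fluorescence with its signal to noise ratio.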 The note with it: small-molecule microarray binding, fluorescence 635 nm; higher = more signal.
The nature of assay [2]: modulators of HCV replicon luciferase signal, primary screen, HCV replication inhibitor project, Huh7 cells, luciferase reporter (AID 1109).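 Note: huh7 hepatoma cells harbouring a luciferase neomycin HCV replicon reporter; luciferase luminescence as measure of HCV replicon replication; test concentration not given here.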 The following applies: 48 h, higher = more signal. In general terms: Replicon systems follow genome replication, usually without infectious particles.
The target in assay [3] is Left-right determination factor 2 (Homo sapiens) (UniProt O00292). Nature of the assay: LEFTY2 binders on small-molecule microarrays, primary screen, biochemical, small-molecule microarray, 635 nm fluorescence scan (AID 1110). The following applies: LEFTY2 binding, higher = more signal.
Chain of Left-right determination factor 2 (Homo sapiens) (O00292 whole entry, looked up): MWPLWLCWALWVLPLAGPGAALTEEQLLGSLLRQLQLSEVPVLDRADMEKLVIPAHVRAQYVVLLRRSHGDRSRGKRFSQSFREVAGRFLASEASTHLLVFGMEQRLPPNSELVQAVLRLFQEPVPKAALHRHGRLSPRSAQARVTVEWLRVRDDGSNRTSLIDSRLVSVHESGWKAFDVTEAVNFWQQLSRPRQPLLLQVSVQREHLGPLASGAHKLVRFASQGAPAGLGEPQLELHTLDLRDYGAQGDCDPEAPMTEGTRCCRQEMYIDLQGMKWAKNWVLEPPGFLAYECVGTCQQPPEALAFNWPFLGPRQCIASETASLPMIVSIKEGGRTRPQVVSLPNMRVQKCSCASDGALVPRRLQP
The target of assay [4] is Calmodulin-1 (Homo sapiens) (UniProt P0DP23). In words: CALM1 binders on microarrays, EGTA buffer, profiling panel, biochemical, small-molecule microarray, Cy5-labelled CALM1 (AID 1111).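 Note: labelled calmodulin applied in Tris saline Tween buffer holding calcium plus EGTA and DTT.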 The following applies: Cy5-CALM1 binding fluorescence, higher = more signal.
Assay [5] shares this target. Nature of the assay: calcium-bound CALM1 binders on microarrays, profiling panel, artefact control for SMM control-protein annotation, biochemical, small-molecule microarray, Cy5-labelled CALM1, plus calcium (AID 1112).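 Note: score merges spot fluorescence with signal to noise from triplicate slides.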 The note with it: Cy5-CALM1 binding fluorescence, higher = more signal.
A short description of assay [6]: small-molecule microarray binders of probe aWnt5a, primary screen, biochemical, biotinylated probe, 635/667 nm fluorescence (AID 1113).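 Note: score merges 667 nm fluorescence intensity with signal-to-noise per printed feature.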 The note with it: higher = more signal.
A short description of assay [7]: small-molecule microarray binders of probe aShh, primary screen, biochemical, biotinylated probe, 635/667 nm fluorescence (AID 1114).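 Note: probe is biotin-labelled aShh protein from a stem cell growth factor screen; measures binding of labelled protein to compounds printed on the slide; score merges feature fluorescence at 667 nm with signal-to-noise.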 The following applies: higher = more signal.
Assay [8] can be described thus: small-molecule microarray binders of probe aNog, primary screen, biochemical, biotinylated probe, 635/667 nm fluorescence (AID 1115).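 Note: probe is biotinylated aNog protein used at 0.15 µg/mL for 1 h at 4 C; z-score combines 667 nm fluorescence of each spot with its signal to noise.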 The following applies: higher = more signal.
Assay [9] concerns the target Torsin-1A-interacting protein 1 (Homo sapiens) (UniProt Q5JTV8). In words: LAP1 binders from COS7 cell lysate, primary screen, small-molecule microarray, 635/667 nm fluorescence (AID 1116). The following applies: COS7-hLAP1 lysate binding, 635 nm fluorescence, higher = more signal.
For assay [10], the target named is Alpha-bungarotoxin (Bungarus multicinctus) (UniProt P60615). Nature of the assay: alpha-bungarotoxin binders on microarray, profiling panel, artefact control for SMM control protein annotation, biochemical, small-molecule microarray, Alexa647 label, 635/667 nm fluorescence (AID 1117). The following applies: alpha-BTX-A647 binding fluorescence, higher = more signal.
Chain of Alpha-bungarotoxin (Bungarus multicinctus) (P60615 whole entry, looked up): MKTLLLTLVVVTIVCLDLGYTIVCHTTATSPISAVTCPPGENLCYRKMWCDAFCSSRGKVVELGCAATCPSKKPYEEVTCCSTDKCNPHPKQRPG

Chain of Torsin-1A-interacting protein 1 (Homo sapiens) (Q5JTV8 whole entry, looked up): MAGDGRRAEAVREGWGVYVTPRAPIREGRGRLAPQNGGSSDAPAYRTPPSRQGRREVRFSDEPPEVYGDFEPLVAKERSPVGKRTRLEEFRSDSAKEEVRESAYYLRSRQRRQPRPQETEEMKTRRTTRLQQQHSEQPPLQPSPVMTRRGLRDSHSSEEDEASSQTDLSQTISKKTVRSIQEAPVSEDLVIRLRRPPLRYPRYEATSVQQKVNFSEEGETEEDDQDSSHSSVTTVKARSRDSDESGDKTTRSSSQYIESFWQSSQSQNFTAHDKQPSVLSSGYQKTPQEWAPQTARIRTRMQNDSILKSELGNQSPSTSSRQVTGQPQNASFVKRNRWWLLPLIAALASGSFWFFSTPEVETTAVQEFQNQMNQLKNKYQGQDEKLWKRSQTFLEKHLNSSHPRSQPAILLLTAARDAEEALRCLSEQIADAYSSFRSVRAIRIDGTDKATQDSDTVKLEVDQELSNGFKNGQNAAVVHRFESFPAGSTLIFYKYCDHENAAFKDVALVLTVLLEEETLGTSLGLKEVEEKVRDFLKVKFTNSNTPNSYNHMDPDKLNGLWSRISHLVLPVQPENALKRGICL

`CCCC[C@@H](O)C1=C(COC)C[C@H]2C(=O)N(C)C(=O)[C@H]2[C@H]1CO`: the composite z-score in assay [1] is 0.0944; in assay [3], 0.822; in assay [4], -0.419; in [5] it was -0.573; in assay [6], -0.0417; in assay [7], -0.138. Also, the results for the composite z-score in assay [8], in [9] and in assay [10] were -0.267, 0.13 and -0.165, respectively. This compound also gave a z-score in assay [2] of -0.338.

With `CC(C)C(CO)N1C(=O)[C@@H]2[C@H]3C(=O)OCC=C[C@H]3OC23C=CCN(c2ccc(Cl)cc2)C(=O)[C@@H]13` (stereo not given in full), the composite z-score in assay [1] is -0.0683; in assay [3], -0.433; in assay [4], -0.871; in assay [5], -0.499; in assay [6], -0.1; in assay [7], 0.0278. Besides, the composite z-score is -0.196 in [8], -0.344 in assay [9] and -1.17 in [10]. In assay [2], this compound had a z-score of -0.665.

Take `[N-]=[N+]=NCc1ccccc1[C@@H]1OC(c2ccc(OCCCO)cc2)=N[C@]1(CCS(=O)(=O)c1ccccc1)C(=O)O`: the composite z-score in assay [1] is 1.31; in [3], -0.151; in assay [4], 0.678; in assay [5], 0.0892; in assay [6], 0.0487; in assay [7] it was 0.0469. Besides, the values for the composite z-score in assay [8], in assay [9] and in assay [10] were 0.592, 0.953 and 1.17, respectively. This compound yielded a z-score in [2] of 1.1.

Take `O=C(C1N=C(c2ccc(OCCCO)cc2)N(c2ccccc2)O1)N1CCCCC1` (stereo not given): the composite z-score in [1] was 1.26; in assay [3], 0.413; in assay [4], 2; in [5] it was 0.867; in assay [6] it was 0.0454; in assay [7], -0.229. The composite z-score in assay [8] amounted to 0.411; in [9] it was 1.25; in assay [10], 1.85. Also, in [2], the z-score turned out to be 0.65.

On to `[N-]=[N+]=Nc1ccccc1C[C@@]1(C(N)=O)N=C(c2ccc(OCCCO)cc2)O[C@@H]1c1ccccc1N=[N+]=[N-]`, for which the composite z-score was 1.03 in assay [1]; -0.0762 in [3]; 1.51 in assay [4]; 0.827 in assay [5]; -0.132 in assay [6]; 0.0948 in assay [7]. For the same compound, the composite z-score in assay [8] is -0.722; in assay [9] it was 1.01; in assay [10] it was 1.09. In [2], this compound came in with a z-score of -2.35.

`CCOC(=O)C[C@H]1[C@H](OC(=O)c2ccc(C(=O)c3ccccc3)cc2)[C@@H](NC(=O)CC(C)C)c2cc(OCCCO)ccc2N1C(=O)c1ccccc1`: the composite z-score in [1] was 1.3; in assay [3], 0.53; in assay [4], 0.735; in [5], -0.165; in [6], -0.0758; in assay [7], -0.167. In addition, the results for the composite z-score in [8], in assay [9] and in assay [10] were -0.0927, 0.537 and 0.741, respectively. In [2], this compound had a z-score of -1.12.

In the case of `COC(=O)[C@@H]1N=C(c2ccc(OCCCO)cc2)O[C@@H]1c1ccccc1`, the composite z-score in assay [1] is -1.38; in assay [3], -1.55; in assay [4] it was -0.494; in assay [5], -0.294; in [6] it was -0.152; in assay [7], -0.0709. Moreover, the composite z-score was -0.59 in assay [8], -0.992 in assay [9] and -0.213 in [10]. In assay [2], this compound had a z-score of -1.94.

Regarding `CN(C)C(=O)[C@@]1(Cc2ccccc2CN=[N+]=[N-])N=C(c2ccc(OCCCO)cc2)O[C@H]1c1ccccc1N=[N+]=[N-]`, the composite z-score is 1.45 in assay [1]; -0.553 in assay [3]; 1.73 in assay [4]; 1.11 in assay [5]; -0.191 in assay [6]; -0.138 in assay [7]. Moreover, the composite z-score in assay [8] worked out at 1.84; in assay [9], 2.26; in [10], 1.93. Further, in [2], the z-score is -2.99.

`O=C1C[C@]2(c3ccc([N+](=O)[O-])cc3)C(=O)N(C3CC3)c3cc(CO)ccc3[C@H]2N1CC12CC3CC(CC(C3)C1)C2`: the composite z-score is 0.471 in assay [1]; -1.6 in [3]; -0.448 in assay [4]; -0.87 in assay [5]; -0.148 in assay [6]; -0.124 in assay [7]. The composite z-score was 0.632 in [8], -0.604 in assay [9] and -0.444 in assay [10]. In addition, the z-score in [2] was -0.479.

Turning to `COC(=O)C/C=C/C[C@]1(O)C(=O)N(C)c2ccccc21`, the composite z-score was 0.0938 in assay [1]; 0.704 in assay [3]; -1.34 in [4]; -0.895 in assay [5]; -0.122 in assay [6]; -0.243 in assay [7]. The values for the composite z-score in assay [8], in assay [9] and in assay [10] were -0.252, 0.194 and 0.766, respectively. For the same compound, the z-score in [2] stood at 0.027.

In the case of `O=C1N(CCS(=O)(=O)c2ccccc2)c2ccccc2[C@H]2OC(c3ccc(OCCCO)cc3)=N[C@@]12Cc1ccccc1`, the composite z-score was 0.474 in [1]; 0.949 in [3]; 1.27 in [4]; 0.517 in assay [5]; 0.0101 in [6]; 0.337 in assay [7]. For the same compound, the results for the composite z-score in assay [8], in [9] and in assay [10] were -0.0321, 2.03 and 1.66, respectively. The compound also yielded a z-score in assay [2] of -0.733.

Turning to `CN(C)C(=O)[C@]1(Cc2ccccc2CN=[N+]=[N-])N=C(c2ccc(OCCCO)cc2)O[C@@H]1c1ccccc1`, the composite z-score in assay [1] is 1.47; in assay [3], -0.0728; in [4], 1.56; in assay [5], 0.596; in assay [6], 0.0337; in assay [7] it was 0.792. Also, the composite z-score in assay [8] came to 1.05; in assay [9], 1.39; in [10], 1.92. The same compound registered a z-score in [2] of -3.37.

On to `[N-]=[N+]=Nc1ccccc1C[C@]1(C(=O)O)COC(c2ccc(OCCCO)cc2)=N1`, for which the composite z-score is 0.118 in assay [1]; -0.856 in assay [3]; 0.166 in assay [4]; 0.897 in [5]; 0.0718 in assay [6]; 0.232 in assay [7]. In addition, the composite z-score in [8] was 0.253; in assay [9], -0.811; in assay [10] it was -0.215. This compound also returned a z-score in [2] of 0.928.

Turning to `CC(C)C[C@@H]1NC(=O)[C@@H]2C[C@H](C(=O)NCCCCCCN)[C@H](c3cccc(OCCO)c3)N2C1=O`, the composite z-score in assay [1] is 1.46; in [3] it was 0.281; in [4], 0.861; in assay [5], -0.0534; in [6], -0.0461; in [7], -0.349. Moreover, the composite z-score was -0.346 in assay [8], 1.13 in assay [9] and 1.67 in [10]. In [2], this compound yielded a z-score of -0.125.

On to `COC(=O)c1c(CC[C@@H](CO)NC(=O)N[C@@H](C)Cn2cc(-c3ccccn3)nn2)oc(C(C)=O)c1C(=O)OC`, for which the composite z-score in [1] was 0.683; in [3], 0.328; in assay [4], -0.063; in assay [5], -1.06; in assay [6], -0.0981; in [7] it was 0.123. The composite z-score in assay [8] was -0.0926; in assay [9] it was 0.237; in assay [10], -0.715. Moreover, the z-score in [2] was 0.51.

As to `C[N+](C)(C)CCCC[C@@H]1NC(=O)[C@@H]2C[C@H](C(=O)NCCCCCCN)[C@H](c3cccc(OCCO)c3)N2C1=O`, the composite z-score in assay [1] is 0.896; in assay [3], 0.676; in [4], 2.6; in assay [5], 1.48; in assay [6] it was 0.095; in [7] it was 1.45. The composite z-score in assay [8] came out at 0.662; in [9], 2.55; in assay [10], 1.9. In assay [2], this compound registered a z-score of -0.0759.

In the case of `COc1cc(NN2C(C(O)c3ccc(N(C)C)cc3)C=CC3C(=O)N(c4ccccc4)C(=O)C32)cc(OC)c1OC` (stereo not given), the composite z-score came out at 1.36 in [1]; 0.143 in [3]; 0.68 in assay [4]; 0.0572 in assay [5]; 0.112 in assay [6]; 0.184 in assay [7]. The composite z-score in assay [8] is 0.531; in assay [9], 0.639; in assay [10] it was 0.738. In [2], this compound registered a z-score of -0.99.

As for `C=CCC(OC(C)=O)[C@@H]1[C@@H](N(Cc2cccc3ccccc23)C(=O)Cc2ccc(OC)cc2)c2cc(OCCCO)ccc2N1C(=O)c1ccc(-c2ccccc2)cc1` (stereo not given in full), the composite z-score in assay [1] is -0.446; in [3], -0.279; in assay [4], -0.228; in assay [5], 0.726; in [6], -0.157; in assay [7] it was -0.156. The figures for the composite z-score in assay [8], in assay [9] and in assay [10] were 0.546, 0.435 and 0.28, respectively. Moreover, in assay [2], the z-score came out at 0.321.
